Assay results taken from PubChem BioAssay (NCATS).
Values joined by “and” are separate entries in the source; they are usually repeats but may differ in a detail not shown here. Equal entries are not always repeated. Records with an inconclusive call do not appear. Entries that show only a call come without a potency. Values without a mark were called inactive. Active and inactive are the calls of the source. Unless noted, the call rests on the fitted dose curve; in most records, active means well fitted curve in the direction sought with a large enough effect; inconclusive means small, poorly fitted or top-dose-only effect, or another doubt; inactive means no such curve, though single readings can be large; an effect the other way counts as inactive or inconclusive.

Columns and labels:
[1] = Cell Viability - NIH 3T3 (AID 541); conditions: NIH 3T3 cell viability, qHTS; activity change, negative = cytotoxicity: at 92.2 µM (top of the series);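 further: cells exposed to compound for 40 hours; nearly all actives have a fitted effect of over 25% in size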; further: potency means the concentration at half of the fitted maximal effect
Method in brief: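 In this cytotoxicity screen, acute toxicity is scored as an ATP drop measured by CellTiter-Glo in NIH 3T3 fibroblasts following a 40 hr, 37 °C incubation with compound.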

[2] = Cellular Toxicity (caspase-3) Jurkat (AID 655); conditions: Jurkat caspase-3 activation, luminescence; caspase-3 activation: at 92.2 µM (top of the series), DMSO = 0%, tamoxifen = 100%;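 further: cells exposed to compound for 16 h at 37 °C before reading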
Method in brief: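 Jurkat cells (5000/well) in complete medium exposed 16 h at 37 C; caspase-3/7 activity read by Caspase-Glo luminescence after 20 min at room temperature. Normalized to DMSO and 100 uM tamoxifen; AC50 from Hill fits.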

[3] = Cell Viability - LYMP2-005 (AID 967)
Method in brief: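 Human lymphoblastoid LYMP2-005 cells, 2,500 per well in complete medium, rested 5 h at 37C then compound-treated 24 h at 37C. Intracellular ATP read by CellTiter-Glo luminescence after 30 min at room temperature; AC50 from Hill-equation fits of concentration-response data.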

[4] = Cell Viability - LYMP2-002 (AID 977);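 further: compound exposure lasted 24 h at 37 °C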; further: potency means the concentration at half of the fitted maximal effect
Method in brief: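 Human lymphoblastoid cells, 2500/well, complete medium; 5 h 37 C settle; compound 24 h 37 C; CellTiter-Glo, 30 min RT; luminescence. Decrease in ATP = cytotoxicity; AC50 via Hill equation.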

[5] = Cell Viability - LYMP2-006 (AID 978);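 further: cells exposed to compound for 24 hours; nearly all actives have a fitted effect of over 60% in size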
Method in brief: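 Human lymphoblastoid cells (LYMP2-006), 2500/well in complete medium, were treated with compound for 24 hr at 37 C. Cellular ATP was read by CellTiter-Glo luminescence after 30 min, and AC50 values came from Hill-equation fits of concentration-response data.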

[6] = Cell Viability - LYMP2-014 (AID 983); further: nearly all actives have a fitted effect of over 50% in size
Method in brief: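 Quantitative HTS in lymphoblastoid cells: 24 hr compound exposure, then CellTiter-Glo ATP luminescence. Positive control was tetraoctylammonium bromide, 6.4pM to 92 uM.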

[7] = Cell Viability - LYMP2-020 (AID 986); further: nearly all actives have a fitted effect of over 55% in size; further: potency means the concentration at half of the fitted maximal effect
Method in brief: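 Cells at 2500 per well receive a 24 hr compound exposure at 37 C. Viability is measured as ATP-dependent luciferase luminescence, with AC50 modeled from qHTS concentration-response curves.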

[8] = biological target: Glucocorticoid receptor (Homo sapiens) (UniProt P04150); assay: qHTS assay for small molecule agonists of glucocorticoid receptor signaling (AID 588532; active means well fitted curve in the direction sought with a large enough effect in the signal ratio, with a control signal flat; the % refers to the signal ratio); conditions: HeLa MMTV-bla, beta-lactamase ratio, agonist, 18 h; stronger effect = higher value; percent of dexamethasone control, DMSO zero
Method in brief: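 Cells were plated and rested 3-5 h at 37 C, compounds were added in titration and incubated 18 h, then CCF4 substrate was loaded for 2 h at RT before reading blue/green fluorescence. EC50 came from Hill-equation fitting.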

[9] = biological target: Thyroid hormone receptor beta (Homo sapiens) (UniProt P10828); assay: qHTS assay for small molecule antagonists of thyroid hormone receptor beta signaling (AID 588547; active means well fitted inhibition curve with a large enough effect in the signal ratio, with a control signal flat, not every such curve was filed as active; the % refers to the signal ratio;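 further: cells stimulated with 0.4 nM T3 agonist during compound exposure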); conditions: TR-UAS-bla HEK293, beta-lactamase ratio, antagonist mode, 18 h
Method in brief: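 TR-UAS-bla GripTite HEK293 cells in 2% charcoal/dextran FBS medium; compounds 0.59 nM to 92 uM with T3 at 0.4nM final, 18 h at 37 C. Beta-lactamase read by CCF4 fluorescence (460/530 nm); Hill fits gave IC50 and efficacy.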

[10] = qHTS assay for small molecule activators of the nuclear factor-kappa B (NF-kB) signaling pathway (AID 651749; active means well fitted activation curve with a large enough effect in the signal ratio; the % refers to the signal ratio); conditions: NF-kB-bla ME-180 cells, beta-lactamase FRET ratio, 16 h; stronger effect = higher value
Method in brief: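 NF-kB-bla ME-180 cells, 2,000/well; 23 nL compound or DMSO pinned; 16 hr, 37C/5% CO2; beta-lactamase FRET read-out.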

[11] = Cell Viability - Jurkat (AID 426;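 active means dose-dependent loss of cell ATP signal giving a full or clear fitted curve, ranked by lower potency value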;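 further: potency means the concentration at half of the fitted maximal effect; cells exposed to compound for 40 hours at 37 °C before ATP read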); conditions: qHTS
Method in brief: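 Cytotoxicity was scored as loss of cellular ATP, measured by luciferase-based luminescence, in Jurkat clone E6-1 cells after 40 h compound treatment; tamoxifen and doxorubicin served as positive controls.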

[12] = Cellular Toxicity (caspase-3) NIH 3T3 (AID 666);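 further: caspase signal read after 16 h compound exposure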; further: potency means the concentration at half of the fitted maximal effect
Method in brief: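 Activity: caspase-3/7 induction, NIH 3T3 cells, 16 hr treatment at 37°C, luminescent Caspase-Glo detection; AC50 via Hill equation.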

[13] = Cell Viability - LYMP2-001 (AID 921); further: nearly all actives have a fitted effect of over 70% in size
Method in brief: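 Human lymphoblastoid LYMP2-001 cells, 2500 per well, in complete medium, treated 24 h at 37 C. Viability from cellular ATP by CellTiter-Glo luminescence; AC50 from Hill-equation fits of qHTS concentration-response.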

[14] = Cell Viability - LYMP2-015 (AID 971); further: nearly all actives have a fitted effect of over 55% in size; further: potency means the concentration at half of the fitted maximal effect
Method in brief: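 AC50 values reflect Hill-model fits of ATP-based luminescence (CellTiter-Glo) from a human lymphoblastoid line, 2500 cells/well, treated 24 hr at 37 C.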

[15] = qHTS assay for small molecule disruptors of the mitochondrial membrane potential - 1 hr assay (AID 651754; calls by dose curve; further: nearly all actives have a fitted effect of over 35% in size)
Method in brief: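 In this qHTS format, a 1 hr compound treatment of HepG2 cells precedes Mito-MPS staining, and membrane potential is judged from aggregate (red) against monomer (green) fluorescence intensity.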

[16] = Cell Viability - HUV-EC-C (AID 542);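 further: cells exposed to compound for 40 hours; nearly all actives have a fitted effect of over 35% in size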
Method in brief: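 Concentration-dependent ATP loss in HUV-EC-C cells is the measure. Exposure lasts 40 hr at 37 °C; luminescence follows CellTiter-Glo addition, and Hill fits give AC50.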

[17] = Cellular Toxicity (caspase-3) Hek293 (AID 664); conditions: HEK293 caspase-3 activation, DMSO = 0%, 100 µM tamoxifen = 100%; at 92.2 µM (top of the series);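 further: cells exposed to compound for 16 h at 37 °C before readout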
Method in brief: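 Apoptosis readout: Caspase-Glo 3/7 signal in human HEK293 cells following 16-hour compound incubation. Responses scaled between DMSO baseline and 100 uM tamoxifen.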

Sequence of Thyroid hormone receptor beta (Homo sapiens) (P10828 whole entry, looked up): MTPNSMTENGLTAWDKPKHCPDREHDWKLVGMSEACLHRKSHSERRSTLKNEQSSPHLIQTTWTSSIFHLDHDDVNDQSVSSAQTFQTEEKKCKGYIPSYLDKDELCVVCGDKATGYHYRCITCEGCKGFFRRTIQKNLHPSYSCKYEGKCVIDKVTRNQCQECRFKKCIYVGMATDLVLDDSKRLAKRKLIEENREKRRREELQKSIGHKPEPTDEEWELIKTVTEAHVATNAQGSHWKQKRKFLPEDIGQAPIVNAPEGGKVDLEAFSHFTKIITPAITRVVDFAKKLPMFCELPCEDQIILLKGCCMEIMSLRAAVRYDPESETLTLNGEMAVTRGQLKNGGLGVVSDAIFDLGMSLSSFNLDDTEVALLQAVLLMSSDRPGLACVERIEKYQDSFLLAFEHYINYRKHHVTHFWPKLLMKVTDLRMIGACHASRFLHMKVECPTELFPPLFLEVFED
Sequence of Glucocorticoid receptor (Homo sapiens) (P04150 whole entry, looked up): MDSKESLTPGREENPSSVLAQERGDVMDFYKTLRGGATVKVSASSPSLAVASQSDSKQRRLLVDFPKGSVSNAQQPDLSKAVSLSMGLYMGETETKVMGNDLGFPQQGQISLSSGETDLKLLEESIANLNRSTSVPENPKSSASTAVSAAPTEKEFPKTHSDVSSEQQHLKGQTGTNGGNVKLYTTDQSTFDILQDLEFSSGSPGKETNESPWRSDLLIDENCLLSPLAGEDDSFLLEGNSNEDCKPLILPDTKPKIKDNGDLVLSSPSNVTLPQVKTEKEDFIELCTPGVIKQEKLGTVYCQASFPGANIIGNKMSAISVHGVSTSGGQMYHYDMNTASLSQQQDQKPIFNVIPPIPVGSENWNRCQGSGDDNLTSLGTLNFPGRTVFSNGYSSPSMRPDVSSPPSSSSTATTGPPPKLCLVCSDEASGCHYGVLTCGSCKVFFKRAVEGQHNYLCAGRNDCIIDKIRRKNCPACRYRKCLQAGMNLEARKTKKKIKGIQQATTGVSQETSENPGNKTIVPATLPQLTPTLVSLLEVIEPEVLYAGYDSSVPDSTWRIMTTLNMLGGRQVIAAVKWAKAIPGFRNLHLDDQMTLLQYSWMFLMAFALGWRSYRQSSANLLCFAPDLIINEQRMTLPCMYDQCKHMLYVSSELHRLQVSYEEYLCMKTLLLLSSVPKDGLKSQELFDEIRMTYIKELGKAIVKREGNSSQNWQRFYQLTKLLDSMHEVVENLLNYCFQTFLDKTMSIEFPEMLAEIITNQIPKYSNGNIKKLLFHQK

Structure (SMILES): CC(C)(C)OOC(=O)c1ccccc1
- activity change, negative = cytotoxicity [1]: -137% (active)
- caspase-3 activation [2]: 6.04%
- Potency [3]: inactive
- Potency [4]: inactive
- Potency [5]: inactive
- Potency [6]: inactive
- Potency [7]: inactive
- activation [8]: 1.21% and -1.74%
- activity change % (negative = inhibition) [9]: 11.4%
- activation [10]: 0.502% and 3.48%

Structure (SMILES): BrCC(Br)C1CCC(Br)C(Br)C1 (stereo not drawn)
- Potency [11]: > 92 µM
- caspase-3 activation [2]: 3.33%
- Potency [12]: inactive
- Potency [13]: inactive
- Potency [14]: inactive
- Potency [4]: inactive
- Potency [5]: inactive
- Potency [6]: inactive
- Potency [7]: inactive
- activation [8]: 3.61%
- activation [10]: -1.21%
- Potency [15]: inactive

Structure (SMILES): CC(C)OC(=O)Cc1ccccc1
- Potency [11]: > 92 µM
- Potency [1]: inactive
- Potency [16]: inactive
- caspase-3 activation [2]: -1.43%
- caspase-3 activation [17]: 0.719%
- Potency [12]: inactive
- Potency [13]: inactive
- Potency [3]: inactive
- Potency [14]: inactive
- Potency [5]: inactive
- Potency [6]: inactive
- activation [8]: 0.809%
- activity change % (negative = inhibition) [9]: -4.91%
- Potency [15]: inactive

Structure (SMILES): O=[N+]([O-])/C=C/c1ccccc1
- Potency [11]: 9.79 µM (active)
- Potency [1]: 15.8 µM (active)
- caspase-3 activation [17]: -2.17%
- Potency [12]: 25.1 µM (active)
- Potency [3]: inactive
- Potency [14]: 39.8 µM (active)
- Potency [4]: 39.8 µM (active)
- Potency [7]: 50.1 µM (active)
- activation [8]: -1.34%
- activity change % (negative = inhibition) [9]: -15.9%
- activation [10]: -0.835%
- Potency [15]: inactive

Structure (SMILES): Cc1ccc(N)cc1Cl
- Potency [11]: > 92 µM
- Potency [1]: inactive
- Potency [16]: inactive
- caspase-3 activation [2]: 1.16%
- caspase-3 activation [17]: 0.465%
- Potency [13]: inactive
- Potency [3]: inactive
- Potency [14]: inactive
- Potency [5]: inactive
- Potency [6]: inactive
- Potency [7]: inactive
- activity change % (negative = inhibition) [9]: -8.08%
- activation [10]: -0.096%
- Potency [15]: inactive

Structure (SMILES): O=C(Cl)c1ccccc1F
- Potency [11]: > 92 µM
- Potency [1]: inactive
- Potency [16]: inactive
- caspase-3 activation [2]: 2.05%
- caspase-3 activation [17]: 1.06%
- Potency [13]: inactive
- Potency [3]: inactive
- Potency [14]: inactive
- Potency [4]: inactive
- Potency [6]: inactive
- Potency [7]: inactive
- activity change % (negative = inhibition) [9]: -5.22%
- Potency [15]: inactive

Structure (SMILES): O=NN1CCCCC1
- Potency [11]: > 92 µM
- Potency [1]: inactive
- Potency [16]: inactive
- caspase-3 activation [2]: 1.18%
- caspase-3 activation [17]: -0.0969%
- Potency [12]: inactive
- Potency [13]: inactive
- Potency [3]: inactive
- Potency [14]: inactive
- Potency [5]: inactive
- Potency [6]: inactive
- Potency [7]: inactive
- activation [8]: 0.249%
- activity change % (negative = inhibition) [9]: 8.23%
- activation [10]: -0.849%
- Potency [15]: inactive

Structure (SMILES): CC(C)(COCC1CO1)COCC1CO1 (stereo not drawn)
- activity change, negative = cytotoxicity [1]: -105% (active)
- Potency [16]: inactive
- caspase-3 activation [2]: 14.4%
- caspase-3 activation [17]: 0.0543%
- Potency [12]: inactive
- Potency [3]: inactive
- Potency [14]: inactive
- Potency [4]: inactive
- Potency [5]: inactive
- Potency [6]: inactive
- activity change % (negative = inhibition) [9]: -13.4%
- activation [10]: 0.814%
- Potency [15]: inactive

Structure (SMILES): C=CCO
- Potency [11]: > 92 µM
- Potency [1]: inactive
- caspase-3 activation [17]: 0.437%
- Potency [13]: inactive
- Potency [3]: inactive
- Potency [14]: inactive
- Potency [4]: inactive
- Potency [5]: inactive
- Potency [6]: inactive
- Potency [7]: inactive
- activation [8]: 3.6%
- activation [10]: 0.305%
- Potency [15]: inactive

Structure (SMILES): CCC(Cl)[N+](=O)[O-] (stereo not drawn)
- Potency [11]: > 92 µM
- Potency [1]: inactive
- Potency [16]: inactive
- caspase-3 activation [17]: -0.0531%
- Potency [12]: inactive
- Potency [13]: inactive
- Potency [3]: inactive
- Potency [14]: inactive
- Potency [4]: inactive
- Potency [6]: inactive
- Potency [7]: inactive
- activation [8]: -1.58%
- activity change % (negative = inhibition) [9]: -30.2%
- activation [10]: 0.0697%
- Potency [15]: inactive

Structure (SMILES): Clc1cccc(Cl)c1
- Potency [11]: > 92 µM
- Potency [16]: inactive
- caspase-3 activation [2]: -0.0419%
- caspase-3 activation [17]: 1.04%
- Potency [12]: inactive
- Potency [13]: inactive
- Potency [3]: inactive
- Potency [14]: inactive
- Potency [4]: inactive
- Potency [5]: inactive
- Potency [6]: inactive
- Potency [7]: inactive
- activation [8]: -3.34%
- activity change % (negative = inhibition) [9]: 13.8%
- activation [10]: -1.17%
- Potency [15]: inactive
